# Test results reported in PubChem BioAssay (NCATS).
# Results filed as inconclusive are left out. Entries that show only a call come without a potency. Calls of active or inactive are those of the source. The call rests on the fitted dose curve; in most records, active means well fitted curve in the direction sought with a large enough effect; inconclusive means small, poorly fitted or top-dose-only effect, or another doubt; inactive means no such curve, though single readings can be large; an effect the other way counts as inactive or inconclusive.
# Assays:
# [1] = Quantitative High-Throughput drug screen in 47 multiple myeloma cell lines against the NCATS MIPE library collection: ARD_JJKsccE7 cell viability assay (AID 1918929)
# Outline: (§1)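 Luminescent ATP measurement with CellTiter-Glo gives viability, scaled between DMSO-only wells (100%) and media-only wells (0%). Cells, 500 per well, faced library compounds for 48 hours at 37C.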
# [2] = Quantitative High-Throughput drug screen in 47 multiple myeloma cell lines against the NCATS MIPE library collection: Karpas620_DSMZ cell viability assay (AID 1918959); further: nearly all actives have a fitted effect of over 30% in size
# Outline: as §1
# [3] = Quantitative High-Throughput drug screen in 47 multiple myeloma cell lines against the NCATS MIPE library collection: KMM1_JCRB cell viability assay (AID 1918960); further: nearly all actives have a fitted effect of over 30% in size
# Outline: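 Myeloma cells at 500 per well in 1536-well format treated with MIPE 4.0 library by pin transfer for 48 h at 37C, 5% CO2. Viability from ATP luminescence (CellTiter-Glo), normalized to DMSO (100%) and media-only (0%) wells.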
# [4] = Quantitative High-Throughput drug screen in 47 multiple myeloma cell lines against the NCATS MIPE library collection: KHM11_PLB cell viability assay (AID 1918962); further: nearly all actives have a fitted effect of over 35% in size
# Outline: as §1
# [5] = Quantitative High-Throughput drug screen in 47 multiple myeloma cell lines against the NCATS MIPE library collection: JIM1_ECACC cell viability assay (AID 1918964)
# Outline: as §1
# [6] = Quantitative High-Throughput drug screen in 47 multiple myeloma cell lines against the NCATS MIPE library collection: H1112_PLB cell viability assay (AID 1918967; further: nearly all actives have a fitted effect of over 30% in size)
# Outline: as §1
# [7] = Quantitative High-Throughput drug screen in 47 multiple myeloma cell lines against the NCATS MIPE library collection: KMS27_JCRB cell viability assay (AID 1918970); settings: KMS27 myeloma cells, CellTiter-Glo ATP viability, 48 h; viability (% of DMSO): at 45.8 µM (top of the series); further: nearly all actives have a fitted effect of over 30% in size
# Outline: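 Myeloma cells (500 per well) were exposed to MIPE 4.0 compounds for 48 h at 37 °C, 5% CO2; viability was read as ATP luminescence with CellTiter-Glo, normalized to DMSO-only (100%) and media-only (0%) wells.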
# [8] = Quantitative High-Throughput drug screen in 47 multiple myeloma cell lines against the NCATS MIPE library collection: KMS12BM_JCRB cell viability assay (AID 1918971); further: nearly all actives have a fitted effect of over 35% in size
# Outline: (§2)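 Steps: seed 500 cells per well; pin-transfer MIPE 4.0 library; incubate 48 h at 37C, 5% CO2, humidified; add CellTiter-Glo, 5 min room temperature; read luminescence.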
# [9] = Quantitative High-Throughput drug screen in 47 multiple myeloma cell lines against the NCATS MIPE library collection: KMS12PE_JCRB cell viability assay (AID 1918972); further: nearly all actives have a fitted effect of over 30% in size
# Outline: as §2
# [10] = Quantitative High-Throughput drug screen in 47 multiple myeloma cell lines against the NCATS MIPE library collection: KMS20_JCRB cell viability assay (AID 1918973); further: nearly all actives have a fitted effect of over 45% in size
# Outline: as §1
# [11] = Quantitative High-Throughput drug screen in 47 multiple myeloma cell lines against the NCATS MIPE library collection: KMS21BM_JCRB cell viability assay (AID 1918974); settings: ATP luminescence, 48 h; viability: at 45.8 µM (top of the series)
# Outline: as §1
# [12] = Quantitative High-Throughput drug screen in 47 multiple myeloma cell lines against the NCATS MIPE library collection: KMS26_JCRB cell viability assay (AID 1918975); further: nearly all actives have a fitted effect of over 45% in size
# Outline: as §2
# [13] = Quantitative High-Throughput drug screen in 47 multiple myeloma cell lines against the NCATS MIPE library collection: NCIH929_DSMZ cell viability assay (AID 1918978); further: nearly all actives have a fitted effect of over 35% in size
# Outline: (§3)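 Inhibition of viability over 48 h was scored by ATP content (CellTiter-Glo) in 500-cell wells. Zero and full viability were defined by media-only and DMSO-only wells.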
# [14] = Quantitative High-Throughput drug screen in 47 multiple myeloma cell lines against the NCATS MIPE library collection: Karpas25_ECACC cell viability assay (AID 1918968; further: nearly all actives have a fitted effect of over 35% in size)
# Outline: as §1
# [15] = Quantitative High-Throughput drug screen in 47 multiple myeloma cell lines against the NCATS MIPE library collection: JIM3_ECACC cell viability assay (AID 1918963; further: nearly all actives have a fitted effect of over 35% in size)
# Outline: as §1
# [16] = Quantitative High-Throughput drug screen in 47 multiple myeloma cell lines against the NCATS MIPE library collection: JJN3_DSMZ cell viability assay (AID 1918966; further: nearly all actives have a fitted effect of over 50% in size)
# Outline: as §1
# [17] = Quantitative High-Throughput drug screen in 47 multiple myeloma cell lines against the NCATS MIPE library collection: MOLP8_DSMZ cell viability assay (AID 1918977); further: nearly all actives have a fitted effect of over 45% in size
# Outline: as §3
# [18] = Quantitative High-Throughput drug screen in 47 multiple myeloma cell lines against the NCATS MIPE library collection: INA6_PLB cell viability assay (AID 1918965; further: nearly all actives have a fitted effect of over 55% in size)
# Outline: as §2
# [19] = Quantitative High-Throughput drug screen in 47 multiple myeloma cell lines against the NCATS MIPE library collection: MMM1_PLB cell viability assay (AID 1918976); further: nearly all actives have a fitted effect of over 35% in size
# Outline: as §3
# Potency means the concentration at half of the fitted maximal effect.
Structure (SMILES),Potency [1],Potency [2],Potency [3],Potency [4],Potency [5],Potency [6],Potency [7],Potency [8],Potency [9],Potency [10],Potency [11],Potency [12],Potency [13],Potency [14],Potency [15],Potency [16],Potency [17],Potency [18],Potency [19]
COC(=O)[C@H](CCCN=C(N)N)NS(=O)(=O)c1ccc(C)cc1,inactive,inactive,inactive,inactive,inactive,inactive,inactive,inactive,inactive,inactive,inactive,inactive,inactive,–,–,–,–,–,–
CC1=C(C(=O)Nc2cc3cn[nH]c3cc2F)C(c2ccc(Cl)cc2F)N=C(c2ccnc(Cl)c2)N1 (configuration not stated),20.9 µM (active),18.7 µM (active),20.9 µM (active),inactive,16.6 µM (active),18.7 µM (active),29.6 µM (active),–,16.6 µM (active),–,–,inactive,14.8 µM (active),14.8 µM (active),–,–,–,–,–
NC(=O)c1cccc(-c2cccc(OC(=O)NC3CCCCC3)c2)c1,inactive,inactive,inactive,–,inactive,inactive,–,inactive,inactive,inactive,–,–,inactive,–,inactive,inactive,inactive,–,–
Cc1onc(-c2ccccc2)c1C(=O)N[C@@H]1C(=O)N2[C@@H](C(=O)O)C(C)(C)S[C@@H]12,inactive,inactive,inactive,–,inactive,inactive,–,inactive,inactive,–,inactive,inactive,inactive,inactive,inactive,–,–,–,–
COc1cc(C)c(Sc2cnc(NC(=O)c3ccc(CNC(C)C(C)(C)C)cc3)s2)cc1C(=O)N1CCN(C(C)=O)CC1 (configuration not stated),4.69 µM (active),8.33 µM (active),3.32 µM (active),–,1.48 µM (active),5.9 µM (active),–,16.6 µM (active),5.26 µM (active),3.72 µM (active),–,16.6 µM (active),3.32 µM (active),4.69 µM (active),3.72 µM (active),10.5 µM (active),8.33 µM (active),14.8 µM (active),7.43 µM (active)
C[C@@H]1CC[C@@]2(OC1)OC1CC3C4CC=C5CC(O)CCC5(C)C4CCC3(C)C1[C@@H]2C (some centres not stated),inactive,inactive,inactive,inactive,inactive,inactive,–,inactive,inactive,–,–,–,inactive,inactive,inactive,inactive,inactive,–,–
CCOC(=O)N1CCN([N+]([O-])=NOc2ccc([N+](=O)[O-])cc2[N+](=O)[O-])CC1,5.9 µM (active),5.26 µM (active),10.5 µM (active),–,–,1.18 µM (active),4.18 µM (active),1.48 µM (active),8.33 µM (active),1.18 µM (active),–,0.833 µM (active),1.32 µM (active),0.469 µM (active),2.64 µM (active),2.64 µM (active),2.35 µM (active),2.96 µM (active),3.72 µM (active)
CC[C@H]1OC(=O)[C@H](C)[C@@H](O[C@H]2C[C@@](C)(OC)[C@@H](O)[C@H](C)O2)[C@H](C)[C@@H](O[C@@H]2O[C@@H](C)C[C@H](N(C)C)[C@@H]2O)[C@](C)(O)C[C@@H](C)C(=O)[C@H](C)[C@@H](O)[C@]1(C)O,inactive,inactive,inactive,inactive,inactive,inactive,inactive,–,inactive,–,inactive,inactive,inactive,–,inactive,–,inactive,–,–
Oc1cc(-c2nc(-c3ccccc3)[nH]c2-c2ccncc2)ccc1Cl,5.9 µM (active),5.9 µM (active),1.87 µM (active),1.18 µM (active),–,–,2.64 µM (active),20.9 µM (active),14.8 µM (active),8.33 µM (active),3.32 µM (active),16.6 µM (active),3.72 µM (active),2.96 µM (active),20.9 µM (active),18.7 µM (active),16.6 µM (active),–,18.7 µM (active)
COc1ccc(Nc2nccc(NCCO)n2)cc1,inactive,inactive,inactive,–,inactive,inactive,inactive,–,–,–,–,inactive,inactive,inactive,inactive,–,–,–,–
O=C1NCCc2[nH]c(-c3ccncc3)cc21,4.18 µM (active),2.35 µM (active),1.05 µM (active),2.09 µM (active),0.662 µM (active),4.18 µM (active),1.32 µM (active),3.72 µM (active),6.62 µM (active),–,–,3.32 µM (active),2.64 µM (active),2.96 µM (active),–,2.09 µM (active),–,1.32 µM (active),16.6 µM (active)
